Legend:
Assay in all cases: log2 ratio of Biotin-Ahx-Ub-VS probe labelling (fragment/DMSO); higher = less target engagement (more negative = stronger competition), active = hit call of the paper (q ≤ 0.05, log2 ratio ≤ -1)
Details in all cases: compound concentration: 200 uM; treatment time: 3 h
USP42 = biological target: T1, USP42 (UniProt Q9H9J4)
T1 sequence (whole entry): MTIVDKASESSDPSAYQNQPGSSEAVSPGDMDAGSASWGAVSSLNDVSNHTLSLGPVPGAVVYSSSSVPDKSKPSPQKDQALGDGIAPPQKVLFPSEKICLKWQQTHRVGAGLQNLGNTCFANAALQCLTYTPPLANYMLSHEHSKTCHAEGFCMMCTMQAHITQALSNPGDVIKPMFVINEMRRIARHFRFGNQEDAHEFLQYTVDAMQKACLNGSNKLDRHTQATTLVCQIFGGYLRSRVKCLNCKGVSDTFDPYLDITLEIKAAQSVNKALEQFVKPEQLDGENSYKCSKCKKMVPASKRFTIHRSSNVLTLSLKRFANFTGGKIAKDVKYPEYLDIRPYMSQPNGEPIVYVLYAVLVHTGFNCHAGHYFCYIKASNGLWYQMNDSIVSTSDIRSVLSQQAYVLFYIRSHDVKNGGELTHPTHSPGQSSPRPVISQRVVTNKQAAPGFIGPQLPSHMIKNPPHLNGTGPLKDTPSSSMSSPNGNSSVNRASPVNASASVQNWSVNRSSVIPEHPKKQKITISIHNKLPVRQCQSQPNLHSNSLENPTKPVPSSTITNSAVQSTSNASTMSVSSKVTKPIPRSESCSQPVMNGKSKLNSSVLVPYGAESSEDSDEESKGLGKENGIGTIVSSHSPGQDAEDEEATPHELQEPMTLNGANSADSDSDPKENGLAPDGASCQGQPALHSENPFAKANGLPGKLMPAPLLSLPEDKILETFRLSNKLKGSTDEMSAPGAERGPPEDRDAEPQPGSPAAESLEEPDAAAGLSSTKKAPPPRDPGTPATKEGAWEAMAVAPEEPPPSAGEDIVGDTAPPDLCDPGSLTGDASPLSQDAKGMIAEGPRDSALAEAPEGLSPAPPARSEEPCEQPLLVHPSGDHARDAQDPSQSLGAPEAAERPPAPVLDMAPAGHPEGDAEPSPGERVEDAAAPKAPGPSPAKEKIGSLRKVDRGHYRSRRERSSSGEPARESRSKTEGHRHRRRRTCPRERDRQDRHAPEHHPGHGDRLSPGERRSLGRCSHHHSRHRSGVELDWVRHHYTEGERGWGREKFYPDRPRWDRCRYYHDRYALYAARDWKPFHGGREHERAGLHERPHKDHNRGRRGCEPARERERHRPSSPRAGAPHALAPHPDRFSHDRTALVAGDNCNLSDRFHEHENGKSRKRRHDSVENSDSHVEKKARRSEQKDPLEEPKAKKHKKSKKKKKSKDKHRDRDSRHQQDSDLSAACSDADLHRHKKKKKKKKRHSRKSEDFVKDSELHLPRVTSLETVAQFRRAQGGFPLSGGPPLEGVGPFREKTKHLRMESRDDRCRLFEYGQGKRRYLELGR
Outline: (§1)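 Fragment (200 µM) or vehicle was incubated for 3 h with triplicate HEK293T lysate samples of 495 µg, which were then treated with Biotin-Ahx-Ub-VS at 0.5 µM final for 1 h. Labelled DUBs were enriched on NeutrAvidin, digested with LysC and trypsin, and analysed by diaPASEF LC-MS/MS. Values are average log2 fragment/vehicle ratios from an unpaired t-test on global-median-normalised Spectronaut label-free quantities, using proteins with ≥2 unique peptides.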

USP46 = USP46 (UniProt P62068)
Sequence of USP46 (P62068 whole entry): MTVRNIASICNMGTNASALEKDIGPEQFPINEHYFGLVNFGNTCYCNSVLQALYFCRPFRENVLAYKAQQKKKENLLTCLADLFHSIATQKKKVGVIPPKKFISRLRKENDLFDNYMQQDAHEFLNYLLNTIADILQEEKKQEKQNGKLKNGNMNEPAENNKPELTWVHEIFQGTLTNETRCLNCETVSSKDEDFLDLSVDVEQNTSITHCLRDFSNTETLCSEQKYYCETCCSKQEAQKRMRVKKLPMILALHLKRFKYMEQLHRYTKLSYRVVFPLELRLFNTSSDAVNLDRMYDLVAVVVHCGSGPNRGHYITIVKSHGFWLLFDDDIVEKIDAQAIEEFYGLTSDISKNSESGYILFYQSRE
Outline: as §1

USP47 = biological target: T2, USP47 (UniProt Q96K76)
T2 sequence (whole entry): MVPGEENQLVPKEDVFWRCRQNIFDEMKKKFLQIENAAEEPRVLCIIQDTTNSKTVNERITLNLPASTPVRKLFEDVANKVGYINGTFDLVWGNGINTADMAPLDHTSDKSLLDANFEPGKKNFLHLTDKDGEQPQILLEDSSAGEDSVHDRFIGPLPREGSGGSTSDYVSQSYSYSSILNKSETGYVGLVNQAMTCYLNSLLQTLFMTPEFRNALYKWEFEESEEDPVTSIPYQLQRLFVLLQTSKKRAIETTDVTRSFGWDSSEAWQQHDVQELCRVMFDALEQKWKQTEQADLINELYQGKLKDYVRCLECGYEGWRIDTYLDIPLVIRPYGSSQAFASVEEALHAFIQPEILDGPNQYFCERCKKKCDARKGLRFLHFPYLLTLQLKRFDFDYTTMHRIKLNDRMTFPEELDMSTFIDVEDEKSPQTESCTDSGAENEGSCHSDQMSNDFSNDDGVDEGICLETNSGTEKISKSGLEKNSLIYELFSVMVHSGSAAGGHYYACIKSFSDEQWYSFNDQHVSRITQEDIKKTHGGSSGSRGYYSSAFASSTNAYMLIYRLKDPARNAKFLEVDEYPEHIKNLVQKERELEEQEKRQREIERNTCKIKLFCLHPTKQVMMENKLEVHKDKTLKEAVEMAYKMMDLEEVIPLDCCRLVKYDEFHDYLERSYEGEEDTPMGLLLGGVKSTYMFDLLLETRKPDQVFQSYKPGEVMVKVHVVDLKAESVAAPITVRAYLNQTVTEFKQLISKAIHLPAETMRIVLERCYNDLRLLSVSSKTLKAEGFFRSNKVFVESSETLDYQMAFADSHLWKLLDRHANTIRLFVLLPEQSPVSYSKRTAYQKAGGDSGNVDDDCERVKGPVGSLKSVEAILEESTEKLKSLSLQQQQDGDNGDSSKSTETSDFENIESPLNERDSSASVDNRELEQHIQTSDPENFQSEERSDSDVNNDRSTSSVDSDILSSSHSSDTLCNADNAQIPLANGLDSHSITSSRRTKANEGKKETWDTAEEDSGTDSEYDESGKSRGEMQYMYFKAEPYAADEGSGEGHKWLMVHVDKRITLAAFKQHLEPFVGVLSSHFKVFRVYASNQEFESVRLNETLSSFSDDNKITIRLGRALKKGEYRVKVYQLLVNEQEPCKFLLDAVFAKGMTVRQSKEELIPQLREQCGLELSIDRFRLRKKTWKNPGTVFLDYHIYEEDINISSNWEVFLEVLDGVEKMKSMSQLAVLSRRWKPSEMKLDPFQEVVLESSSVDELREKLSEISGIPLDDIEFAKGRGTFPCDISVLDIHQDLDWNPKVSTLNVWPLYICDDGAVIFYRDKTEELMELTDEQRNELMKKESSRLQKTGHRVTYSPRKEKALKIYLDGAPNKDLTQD
Outline: as §1

USP48 = biological target: T3, USP48 (UniProt Q86UV5)
T3 sequence (whole entry): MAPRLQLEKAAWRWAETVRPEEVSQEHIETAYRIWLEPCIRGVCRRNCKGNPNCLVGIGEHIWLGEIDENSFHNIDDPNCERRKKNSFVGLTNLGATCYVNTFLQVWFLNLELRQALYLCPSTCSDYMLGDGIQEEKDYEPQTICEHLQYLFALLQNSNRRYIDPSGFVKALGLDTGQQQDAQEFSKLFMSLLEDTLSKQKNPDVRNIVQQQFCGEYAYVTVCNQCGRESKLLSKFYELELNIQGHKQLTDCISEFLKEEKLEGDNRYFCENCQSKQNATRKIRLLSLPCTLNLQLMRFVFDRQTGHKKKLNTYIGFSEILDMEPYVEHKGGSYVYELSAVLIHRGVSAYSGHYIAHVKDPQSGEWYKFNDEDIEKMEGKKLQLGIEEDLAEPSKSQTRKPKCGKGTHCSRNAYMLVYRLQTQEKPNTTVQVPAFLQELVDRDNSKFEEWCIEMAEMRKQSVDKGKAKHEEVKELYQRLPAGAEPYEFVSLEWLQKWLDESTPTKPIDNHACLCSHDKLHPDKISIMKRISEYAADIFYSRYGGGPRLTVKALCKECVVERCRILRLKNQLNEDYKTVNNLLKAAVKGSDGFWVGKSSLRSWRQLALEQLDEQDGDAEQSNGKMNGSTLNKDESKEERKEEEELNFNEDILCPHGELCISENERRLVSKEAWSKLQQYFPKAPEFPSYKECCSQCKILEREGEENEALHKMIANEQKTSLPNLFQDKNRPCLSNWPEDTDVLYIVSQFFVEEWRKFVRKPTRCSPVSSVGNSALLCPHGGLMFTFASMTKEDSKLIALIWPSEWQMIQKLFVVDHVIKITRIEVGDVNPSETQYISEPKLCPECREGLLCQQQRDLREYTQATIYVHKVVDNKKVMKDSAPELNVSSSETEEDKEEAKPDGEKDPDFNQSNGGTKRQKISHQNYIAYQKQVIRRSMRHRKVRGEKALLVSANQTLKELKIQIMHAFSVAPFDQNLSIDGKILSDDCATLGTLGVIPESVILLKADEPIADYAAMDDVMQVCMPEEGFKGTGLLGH
Outline: as §1

USP5 = biological target: T4, USP5 (UniProt P45974)
T4 sequence (whole entry): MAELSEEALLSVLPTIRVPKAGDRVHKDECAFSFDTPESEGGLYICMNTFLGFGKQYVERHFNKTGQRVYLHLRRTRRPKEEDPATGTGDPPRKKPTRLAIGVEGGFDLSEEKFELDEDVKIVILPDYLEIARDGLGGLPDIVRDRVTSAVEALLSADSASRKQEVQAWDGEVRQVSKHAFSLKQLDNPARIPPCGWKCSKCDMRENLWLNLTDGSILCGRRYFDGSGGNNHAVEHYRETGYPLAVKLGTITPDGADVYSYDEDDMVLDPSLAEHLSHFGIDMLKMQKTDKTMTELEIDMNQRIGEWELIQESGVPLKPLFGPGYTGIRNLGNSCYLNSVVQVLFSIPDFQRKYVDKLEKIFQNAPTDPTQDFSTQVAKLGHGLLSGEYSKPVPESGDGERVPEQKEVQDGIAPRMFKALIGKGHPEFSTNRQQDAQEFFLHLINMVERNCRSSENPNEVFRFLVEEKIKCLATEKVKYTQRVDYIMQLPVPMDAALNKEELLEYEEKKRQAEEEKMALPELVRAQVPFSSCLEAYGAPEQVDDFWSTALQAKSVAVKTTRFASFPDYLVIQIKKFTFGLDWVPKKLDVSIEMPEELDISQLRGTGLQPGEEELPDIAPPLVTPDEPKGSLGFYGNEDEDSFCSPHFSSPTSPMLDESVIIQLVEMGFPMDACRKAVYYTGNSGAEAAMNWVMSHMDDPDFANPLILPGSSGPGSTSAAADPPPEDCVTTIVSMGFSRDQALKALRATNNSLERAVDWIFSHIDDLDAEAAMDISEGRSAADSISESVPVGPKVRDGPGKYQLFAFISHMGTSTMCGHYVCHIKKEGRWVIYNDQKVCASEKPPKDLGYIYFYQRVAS
Outline: as §1

USP54 = USP54 (UniProt Q70EL1)
Sequence of USP54 (Q70EL1 whole entry): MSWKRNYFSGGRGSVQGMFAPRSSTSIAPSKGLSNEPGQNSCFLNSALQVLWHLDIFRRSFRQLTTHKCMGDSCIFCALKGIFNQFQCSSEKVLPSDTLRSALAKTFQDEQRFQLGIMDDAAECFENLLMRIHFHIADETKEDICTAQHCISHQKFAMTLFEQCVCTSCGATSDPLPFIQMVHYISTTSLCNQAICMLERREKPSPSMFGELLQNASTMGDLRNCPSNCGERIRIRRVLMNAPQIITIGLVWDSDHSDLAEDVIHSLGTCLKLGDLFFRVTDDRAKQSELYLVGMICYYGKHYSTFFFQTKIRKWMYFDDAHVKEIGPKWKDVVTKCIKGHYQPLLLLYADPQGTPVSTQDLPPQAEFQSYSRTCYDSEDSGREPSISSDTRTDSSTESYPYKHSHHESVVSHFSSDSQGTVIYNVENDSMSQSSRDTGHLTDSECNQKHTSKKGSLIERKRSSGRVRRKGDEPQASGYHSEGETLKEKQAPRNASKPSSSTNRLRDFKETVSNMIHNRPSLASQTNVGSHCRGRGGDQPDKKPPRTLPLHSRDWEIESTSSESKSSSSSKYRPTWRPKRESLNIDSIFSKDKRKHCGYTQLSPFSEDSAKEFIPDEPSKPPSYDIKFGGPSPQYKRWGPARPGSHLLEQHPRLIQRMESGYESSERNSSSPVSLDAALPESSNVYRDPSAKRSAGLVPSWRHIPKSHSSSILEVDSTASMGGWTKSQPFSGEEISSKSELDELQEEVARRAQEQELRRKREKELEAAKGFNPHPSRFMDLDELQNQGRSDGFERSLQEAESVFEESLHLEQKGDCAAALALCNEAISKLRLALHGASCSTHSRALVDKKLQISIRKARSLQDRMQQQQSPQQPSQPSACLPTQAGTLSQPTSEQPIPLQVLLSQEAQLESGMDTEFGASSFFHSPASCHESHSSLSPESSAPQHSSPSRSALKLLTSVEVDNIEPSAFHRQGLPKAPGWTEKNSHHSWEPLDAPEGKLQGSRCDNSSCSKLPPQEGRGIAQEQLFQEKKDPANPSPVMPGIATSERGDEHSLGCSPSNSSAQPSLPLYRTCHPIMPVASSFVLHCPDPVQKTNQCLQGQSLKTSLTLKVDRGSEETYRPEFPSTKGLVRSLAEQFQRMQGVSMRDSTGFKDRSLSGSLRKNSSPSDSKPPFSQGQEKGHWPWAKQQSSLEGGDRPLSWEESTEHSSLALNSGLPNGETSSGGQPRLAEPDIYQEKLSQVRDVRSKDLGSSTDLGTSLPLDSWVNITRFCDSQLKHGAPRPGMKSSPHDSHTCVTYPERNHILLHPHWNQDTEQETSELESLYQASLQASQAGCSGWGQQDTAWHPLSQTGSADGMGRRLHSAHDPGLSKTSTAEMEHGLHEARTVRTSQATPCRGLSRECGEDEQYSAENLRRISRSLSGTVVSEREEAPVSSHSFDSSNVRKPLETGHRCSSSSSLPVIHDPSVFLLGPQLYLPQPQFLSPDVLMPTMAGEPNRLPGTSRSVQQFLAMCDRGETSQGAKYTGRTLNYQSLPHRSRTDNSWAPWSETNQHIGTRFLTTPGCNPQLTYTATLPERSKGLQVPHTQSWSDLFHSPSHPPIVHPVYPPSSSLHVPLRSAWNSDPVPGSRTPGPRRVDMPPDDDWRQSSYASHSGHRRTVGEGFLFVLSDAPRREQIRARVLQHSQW
Outline: as §1

USP7 = USP7 (UniProt Q93009)
Outline: as §1

USP8 = biological target: T5, USP8 (UniProt P40818)
T5 sequence (whole entry): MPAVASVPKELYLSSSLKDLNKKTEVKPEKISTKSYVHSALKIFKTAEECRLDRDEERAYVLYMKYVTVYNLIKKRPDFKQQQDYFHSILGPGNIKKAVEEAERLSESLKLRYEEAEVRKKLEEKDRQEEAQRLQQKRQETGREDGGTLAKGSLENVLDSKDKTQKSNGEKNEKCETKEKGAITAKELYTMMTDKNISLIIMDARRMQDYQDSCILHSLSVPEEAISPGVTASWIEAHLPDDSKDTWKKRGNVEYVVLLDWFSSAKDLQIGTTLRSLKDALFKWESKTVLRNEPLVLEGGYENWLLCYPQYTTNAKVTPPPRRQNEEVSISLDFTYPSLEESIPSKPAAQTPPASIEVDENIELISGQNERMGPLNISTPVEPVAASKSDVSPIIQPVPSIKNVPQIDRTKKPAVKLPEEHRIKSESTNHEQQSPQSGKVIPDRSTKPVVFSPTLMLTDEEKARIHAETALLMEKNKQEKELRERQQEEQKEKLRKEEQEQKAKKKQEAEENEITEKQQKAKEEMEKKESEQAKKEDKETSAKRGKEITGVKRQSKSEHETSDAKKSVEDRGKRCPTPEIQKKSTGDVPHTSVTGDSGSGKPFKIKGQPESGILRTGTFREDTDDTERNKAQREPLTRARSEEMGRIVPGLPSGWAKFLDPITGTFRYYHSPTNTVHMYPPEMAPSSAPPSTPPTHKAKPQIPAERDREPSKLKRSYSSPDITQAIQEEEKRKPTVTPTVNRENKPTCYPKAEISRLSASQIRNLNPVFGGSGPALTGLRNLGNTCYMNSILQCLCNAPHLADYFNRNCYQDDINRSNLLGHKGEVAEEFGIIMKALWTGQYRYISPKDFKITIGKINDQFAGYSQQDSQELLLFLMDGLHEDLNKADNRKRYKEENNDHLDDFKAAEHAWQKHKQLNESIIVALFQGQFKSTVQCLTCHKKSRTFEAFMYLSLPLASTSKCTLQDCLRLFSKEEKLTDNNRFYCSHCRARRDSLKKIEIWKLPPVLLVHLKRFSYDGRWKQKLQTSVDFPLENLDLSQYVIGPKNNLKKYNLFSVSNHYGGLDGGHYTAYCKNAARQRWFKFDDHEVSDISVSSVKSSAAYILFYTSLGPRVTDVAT
Outline: as §1

USP9X = USP9X (UniProt Q93008)
Sequence of USP9X (Q93008 whole entry): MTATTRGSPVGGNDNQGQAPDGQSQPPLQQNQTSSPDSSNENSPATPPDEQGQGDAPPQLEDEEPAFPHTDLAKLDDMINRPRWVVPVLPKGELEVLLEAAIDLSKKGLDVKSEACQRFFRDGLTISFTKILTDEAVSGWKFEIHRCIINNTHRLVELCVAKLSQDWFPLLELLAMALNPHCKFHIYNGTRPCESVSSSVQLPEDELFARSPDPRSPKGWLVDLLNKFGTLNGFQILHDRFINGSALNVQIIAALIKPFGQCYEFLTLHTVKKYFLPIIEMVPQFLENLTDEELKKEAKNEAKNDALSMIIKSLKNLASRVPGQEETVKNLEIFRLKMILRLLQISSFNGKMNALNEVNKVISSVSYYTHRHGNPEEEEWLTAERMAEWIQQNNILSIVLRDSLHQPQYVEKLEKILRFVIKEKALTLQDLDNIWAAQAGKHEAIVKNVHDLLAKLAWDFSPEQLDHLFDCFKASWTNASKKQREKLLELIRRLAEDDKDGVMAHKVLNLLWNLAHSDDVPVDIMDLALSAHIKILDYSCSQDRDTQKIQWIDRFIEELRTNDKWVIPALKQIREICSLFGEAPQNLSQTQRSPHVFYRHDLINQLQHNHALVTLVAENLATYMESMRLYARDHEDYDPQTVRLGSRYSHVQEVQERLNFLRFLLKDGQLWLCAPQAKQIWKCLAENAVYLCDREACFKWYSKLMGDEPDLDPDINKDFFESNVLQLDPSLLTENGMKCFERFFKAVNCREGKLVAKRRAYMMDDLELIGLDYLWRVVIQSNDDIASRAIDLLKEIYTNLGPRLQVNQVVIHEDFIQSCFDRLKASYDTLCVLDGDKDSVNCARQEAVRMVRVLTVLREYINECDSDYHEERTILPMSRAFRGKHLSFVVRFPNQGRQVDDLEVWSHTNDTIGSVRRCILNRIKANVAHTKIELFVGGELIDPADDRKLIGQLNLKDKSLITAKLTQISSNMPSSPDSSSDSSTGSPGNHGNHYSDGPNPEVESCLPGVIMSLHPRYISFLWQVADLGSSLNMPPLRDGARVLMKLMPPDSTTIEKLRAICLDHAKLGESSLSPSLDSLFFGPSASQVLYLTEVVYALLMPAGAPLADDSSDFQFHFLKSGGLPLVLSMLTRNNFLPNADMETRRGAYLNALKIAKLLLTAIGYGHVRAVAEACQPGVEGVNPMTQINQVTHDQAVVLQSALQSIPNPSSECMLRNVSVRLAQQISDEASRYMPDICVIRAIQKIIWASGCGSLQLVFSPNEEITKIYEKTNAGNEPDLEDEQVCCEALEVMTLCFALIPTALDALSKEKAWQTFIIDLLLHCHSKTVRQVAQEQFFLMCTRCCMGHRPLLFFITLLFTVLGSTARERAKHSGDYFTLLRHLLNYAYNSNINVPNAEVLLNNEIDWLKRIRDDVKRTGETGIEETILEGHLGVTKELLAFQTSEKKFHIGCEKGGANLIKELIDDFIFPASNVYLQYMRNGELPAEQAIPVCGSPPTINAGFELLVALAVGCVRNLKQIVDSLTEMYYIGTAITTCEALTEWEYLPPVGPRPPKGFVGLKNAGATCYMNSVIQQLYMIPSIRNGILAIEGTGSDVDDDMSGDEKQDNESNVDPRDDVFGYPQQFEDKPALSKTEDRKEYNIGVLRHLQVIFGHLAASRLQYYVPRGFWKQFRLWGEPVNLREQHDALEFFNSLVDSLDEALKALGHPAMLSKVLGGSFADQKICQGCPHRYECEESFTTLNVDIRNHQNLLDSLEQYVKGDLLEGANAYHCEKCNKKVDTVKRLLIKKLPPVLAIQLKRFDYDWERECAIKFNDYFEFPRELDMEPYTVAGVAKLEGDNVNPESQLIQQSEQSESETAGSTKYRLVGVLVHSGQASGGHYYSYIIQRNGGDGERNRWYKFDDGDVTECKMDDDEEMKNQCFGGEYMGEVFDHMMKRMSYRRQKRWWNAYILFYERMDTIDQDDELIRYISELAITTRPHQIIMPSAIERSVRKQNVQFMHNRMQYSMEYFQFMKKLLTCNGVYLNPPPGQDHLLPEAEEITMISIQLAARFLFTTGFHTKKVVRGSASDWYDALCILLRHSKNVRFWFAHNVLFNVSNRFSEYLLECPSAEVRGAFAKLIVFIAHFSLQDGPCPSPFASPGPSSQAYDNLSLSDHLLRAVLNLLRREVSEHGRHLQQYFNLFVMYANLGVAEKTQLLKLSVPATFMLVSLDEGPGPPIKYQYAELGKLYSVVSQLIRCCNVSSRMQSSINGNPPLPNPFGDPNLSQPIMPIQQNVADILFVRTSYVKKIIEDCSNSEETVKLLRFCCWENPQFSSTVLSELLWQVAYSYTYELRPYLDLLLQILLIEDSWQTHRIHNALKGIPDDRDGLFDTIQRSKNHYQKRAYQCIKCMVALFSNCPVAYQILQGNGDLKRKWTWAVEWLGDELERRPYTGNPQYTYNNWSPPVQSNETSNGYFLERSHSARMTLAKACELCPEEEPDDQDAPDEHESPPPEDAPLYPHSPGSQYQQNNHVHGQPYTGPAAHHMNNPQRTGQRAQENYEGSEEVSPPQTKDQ
Outline: as §1

UniProt O00487 = biological target: UniProt O00487
Sequence of UniProt O00487 (O00487 whole entry): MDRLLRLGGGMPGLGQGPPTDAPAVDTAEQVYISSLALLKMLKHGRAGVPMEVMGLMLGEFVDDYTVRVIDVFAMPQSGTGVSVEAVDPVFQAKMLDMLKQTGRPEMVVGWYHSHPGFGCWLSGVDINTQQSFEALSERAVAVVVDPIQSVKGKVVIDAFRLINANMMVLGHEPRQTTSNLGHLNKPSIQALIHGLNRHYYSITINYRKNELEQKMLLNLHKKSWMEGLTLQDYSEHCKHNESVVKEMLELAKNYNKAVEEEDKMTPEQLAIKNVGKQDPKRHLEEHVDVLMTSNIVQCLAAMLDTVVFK
Outline: as §1

Measured: log2 ratio of Biotin-Ahx-Ub-VS probe labelling

Cc1cccc(N2CCC(NC(=O)CCl)C2=O)c1 (stereo not given)
inactive: USP42 -0.395 | USP46 0.013 | USP47 -0.0227 | USP48 -0.138 | USP5 -0.179 | USP54 0.699 | USP7 -0.204 | USP8 -0.325 | USP9X -0.421 | UniProt O00487 0.133

Source: the supplement of paper PMC11732987, “Enantioselective OTUD7B fragment discovery through chemoproteomics screening and high-throughput optimisation” (Communications Chemistry, 2025)
